This note sets out measurements from the supplement of paper PMC8387472.

“And” between values parts separate entries of the source, which are not always exact repeats. Identical values can stand only once. Counter-ions that a name gives are not always drawn. ± gives the standard deviation of the averaged measurements.

For the experiment, the system named is mESC LDLR-Dup GFP reporter (SpCas9 MH-deletion repair). As to the kind of experiment: fraction of GFP+ cells relative to DMSO control (fold change); higher = more MH-deletion repair to in-frame LDLR (or more editing). As to conditions: 2 µM; 7 days post-transfection.
For the compound `CS(=O)(=O)OCCCCOS(C)(=O)=O` [Busulfan], the “fraction of GFP+ cells” value turned out to be 1.36 ± 0.93. Next, `O=NN(CCCl)C(=O)NCCCl` [Carmustine]: 1 ± 0.078; `O=C(Nc1ccc(O)c(C(=O)O)c1)c1cccc(NC(=O)c2ccco2)c1`: 1.66 ± 0.41. `Cc1n[nH]c2ncc(C(=O)N3CCC[C@H]3c3ccc(Cl)cc3)cc12`: the “fraction of GFP+ cells” value is 1.35 ± 0.069.

With `O=c1c(O)c(-c2ccc(O)c(O)c2)oc2cc(O)ccc12` [Fisetin], the “fraction of GFP+ cells” value worked out at 1.39 ± 0.39. Next, `COc1c(N2CCNC(C)C2)c(F)cc2c(=O)c(C(=O)O)cn(C3CC3)c12` (centres undefined) [Gatifloxacin]: 0.995 ± 0.12. In the case of `CC(N)C12CC3CC(CC(C3)C1)C2` (centres undefined) [Rimantadine Hydrochloride] it was 0.701 ± 0.034; in that of `CC(=O)c1c(C)c2cnc(Nc3ccc(N4CCNCC4)cn3)nc2n(C2CCCC2)c1=O`, 1.36 and 0.964; in that of `Cc1nc(=O)c2cc(CN(C)c3ccc(C(=O)N[C@@H](CCC(=O)O)C(=O)O)s3)ccc2[nH]1` [Raltitrexed], 2.3 ± 1.

With `Nc1ccn(C[C@@H](CO)OCP(=O)(O)O)c(=O)n1` [Cidofovir], the “fraction of GFP+ cells” value was found to be 1.02 ± 0.1. Next, `N=C1CCCN1Cc1[nH]c(=O)[nH]c(=O)c1Cl` [Tipiracil hydrochloride]: 0.837 ± 0.26. In the case of `C[C@@H](N)[C@H]1CC[C@H](C(=O)Nc2ccncc2)CC1` it was 1.31 ± 0.91; in that of `CO[C@H]1/C=C/O[C@@]2(C)Oc3c(C)c(O)c4c(O)c(c5c(nc6cc(C)ccn65)c4c3C2=O)NC(=O)/C(C)=C\C=C\[C@H](C)[C@H](O)[C@@H](C)[C@@H](O)[C@@H](C)[C@H](OC(C)=O)[C@@H]1C` [Rifaximin], 0.938 ± 0.38.

Turning to `Cc1ncc([N+](=O)[O-])n1CCO` [Metronidazole], the “fraction of GFP+ cells” value was 0.96 ± 0.35.
